Values joined by “and” are separate entries in the source; they are usually repeats but may differ in a detail not shown here. Identical values can stand only once. Results filed as inconclusive are left out. Unmarked numbers belong to inactive results. Active and inactive are the calls of the source. Calls come from the whole dose curve; as a rule, active = well fitted curve in the direction sought with a large enough effect; inconclusive = small, poorly fitted or top-dose-only effect, or another doubt; inactive = no such curve, though single readings can be large; an effect the other way counts as inactive or inconclusive.
Experiments:
[1] = Viability qHTS for spleen associated tyrosine kinase inhibitor (SYKi) drug resistant MV4-11 cells (AID 1963824); note: nearly all actives have a fitted effect of over 35% in size
How it was run: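 SYK inhibitor-resistant MV4-11 AML cells, 500 per well, added to predispensed compounds and incubated 72 hr at 37 C, 5% CO2. Viability measured by CellTiter-Glo luminescence after 10 min at room temperature.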

[2] = Cellular viability qHTS for adrenocortical cancer (ACC) cell line SW-13 (AID 1963989); conditions: SW-13 ACC cells viability, CellTiter-Glo, 48 h; activity (max response): hits give low values; note: nearly all actives have a fitted effect of over 65% in size;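 for activity (max response): cells grown in serum-free medium with ITS supplement; % is set by controls: 0 for no effect and ±100 for the full control effect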
How it was run: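 Here, serum-free SW-13 cultures were dosed up to 46 uM. Following 48 h, ATP-dependent luminescence (CellTiter-Glo) reported viable cells, and logistic modeling produced IC50 values.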

[3] = Quantitative highthroughput screen to assess conditional lethalithy of NOMO1 cells grown in RPMI1640 with untreated serum (RPMI+s) (AID 1963876); note: nearly all actives have a fitted effect of over 35% in size;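 for Viability: 100% = DMSO wells and 0% = empty wells without cells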
How it was run: (§1)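 Each medium arm—HPLM with 10% dialyzed FBS, or RPMI1640 with 5 mM glucose and 10% untreated or dialyzed FBS—was screened against an 11-point, 3-fold compound titration for 48 h at 37 °C, with CellTiter-Glo luminescence as endpoint.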

[4] = Quantitative highthroughput screen to assess conditional lethalithy of NOMO1 cells grown in RPMI1640 with dialyzed fetal bovine serum (RPMI+ds) (AID 1963877); note: nearly all actives have a fitted effect of over 30% in size;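 for Viability: series mostly up to about 46 µM; 100% = DMSO control wells and 0% = empty wells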
How it was run: as §1

[5] = Quantitative highthroughput screen to assess conditional lethalithy of NOMO1 cells grown in Human Plasma-Like Medium with dialyzed fetal bovine serum (HPLM+ds) (AID 1963878); note: nearly all actives have a fitted effect of over 35% in size;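 for Viability: 100% = DMSO wells and 0% = empty wells on each plate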
How it was run: as §1

[6] = Quantitative highthroughput screen to assess conditional lethalithy of P12 Ichikawa cells grown in Human Plasma-Like Medium with dialyzed fetal bovine serum (HPLM+ds) (AID 1963879); conditions: Potency: viability; note: nearly all actives have a fitted effect of over 35% in size; for Viability: series mostly up to about 46 µM
How it was run: as §1

[7] = Quantitative highthroughput screen to assess conditional lethalithy of P12 Ichikawa cells grown in RPMI1640 with dialyzed fetal bovine serum (RPMI+ds) (AID 1963880); conditions: Potency: P12-Ichikawa viability; note: nearly all actives have a fitted effect of over 35% in size;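 for Viability: 100% = DMSO wells and 0% = empty wells on each plate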
How it was run: as §1

[8] = Quantitative highthroughput screen to assess conditional lethalithy of P12 Ichikawa cells grown in RPMI1640 with untreated serum (RPMI+s) (AID 1963881); conditions: Potency: viability; note: nearly all actives have a fitted effect of over 35% in size;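 for Viability: series mostly up to about 46 µM; 100% = DMSO wells and 0% = empty wells without cells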
How it was run: as §1

[9] = Quantitative highthroughput screen to assess conditional lethalithy of SEM cells grown in RPMI1640 with unreated serum (RPMI+s) (AID 1963883); note: nearly all actives have a fitted effect of over 35% in size;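 for Viability: 100% = DMSO wells and 0% = empty wells without cells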
How it was run: as §1

[10] = Quantitative highthroughput screen to assess conditional lethalithy of SEM cells grown in RPMI1640 with dialyzed fetal bovine serum (RPMI+ds) (AID 1963884); note: nearly all actives have a fitted effect of over 35% in size;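 for Viability: series mostly up to about 46 µM; 100% = DMSO control wells and 0% = empty wells without cells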
How it was run: as §1

[11] = Quantitative highthroughput screen to assess conditional lethalithy of SEM cells grown in Human Plasma-Like Medium with dialyzed fetal bovine serum (HPLM+ds) (AID 1963882); note: nearly all actives have a fitted effect of over 35% in size; for Viability: series mostly up to about 46 µM
How it was run: as §1

[12] = Cellular viability qHTS for adrenocortical cancer (ACC) cell line NCI-H295R (AID 1963990); note: nearly all actives have a fitted effect of over 60% in size
How it was run: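 Viability of NCI-H295R after 48 h of treatment (final up to 46 uM) measured through cellular ATP luminescence.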
Potency is the fitted concentration of half-maximal effect.

In the case of `C/C=C1\[C@H](O[C@@H]2O[C@H](CO)[C@@H](O)[C@H](O)[C@H]2O)OC=C(C(=O)OC)[C@H]1CC(=O)OC[C@H]1O[C@@H](OCCc2ccc(O)cc2)[C@H](O)[C@@H](O)[C@@H]1O`, the Potency [1] is reported as “inactive”.

For `O=C(NO)c1ccc(CC(=O)N(CCO)c2ccccc2)cc1`, the Potency [1] was 16.4 µM (active).

With `CCOC(=O)c1cc2ccc(O)cc2oc1=O` the Potency [1] was 14.6 µM (active).

With `CC(C)(C)c1ccc(CN2CCN(C(c3ccccc3)c3ccc(Cl)cc3)CC2)cc1` (configuration not stated) the Potency [1] was 23.1 µM (active).

With `COC(CCc1ccc(O)cc1)CC(=O)CCc1ccc(O)cc1` (configuration not stated) the Potency [1] was 14.3 µM (active).

With `O=C(Nc1cc(C(F)(F)F)ccc1N1CCCCC1)c1ccncc1` the Potency [1] was 14.6 µM (active).

In the case of `C=CCc1ccc(OC(C)Cc2ccc(OC)c(OC)c2)c(OC)c1` (configuration not stated), the Potency [1] is reported as 12.8 µM (active).

For `C/C1=C\[C@@H](C)C[C@@H](C)[C@@H](Cc2cnco2)OC(=O)/C(C)=C/[C@@H](C)C[C@@H](C)[C@@H](Cc2cnco2)OC1=O`, the Potency [1] was 0.502 µM (active).

For `C=C1C(O[C@@H]2O[C@H](CO)[C@@H](O)[C@H](O)[C@@H]2O)CC2C(C)(C)C(O)CCC2(C)C1CC/C(C)=C\CO` (some centres not stated), the Potency [1] was “inactive”.

For `COc1cc2nc(N3CCN(C)CC3)nc(NC3CCN(Cc4ccccc4)CC3)c2cc1OC`, the Potency [1] was 3.26 µM (active).

With `COC(=O)C1=COC(O[C@@H]2O[C@H](CO)[C@@H](O)[C@H](O)[C@H]2O)[C@H]2[C@@H]1[C@H](OC(=O)CCc1ccc(O)cc1)C[C@]2(C)O` (some centres not stated) the Potency [1] was “inactive”.

In the case of `CN1CCC(NC(=O)c2cc(-c3c(O)cc(O)cc3Oc3ccc([N+](=O)[O-])cc3)on2)CC1`, the Potency [1] is reported as 0.103 µM (active).

In the case of `C/C=C(\C)C(=O)OC1C[C@@]2(COC(C)=O)O[C@H]2/C=C\[C@@]2(C)O[C@@H]2[C@H]2OC(=O)C(COC(C)=O)=C12` (some centres not stated), the Potency [1] is reported as 4.47 µM (active).

With `CN[C@@H]1[C@@H](O)[C@@H](O[C@@H]2[C@@H](O)[C@H](O[C@H]3O[C@H](CN)[C@@H](O)[C@H](O)[C@H]3O)[C@@H](N)C[C@H]2NC(=O)C(O)CN)OC[C@]1(C)O` (some centres not stated) the Potency [1] was “inactive”.

With `CC1(C)CC[C@]2(C(=O)O[C@@H]3O[C@H](CO)[C@@H](O)[C@H](O)[C@H]3O)CC[C@]3(C)C(=CCC4[C@@]5(C)C[C@@H](O)[C@H](O)[C@@](C)(CO)C5CC[C@]43C)C2[C@@H]1O` (some centres not stated) the Potency [1] was “inactive”.

For `O=C1NC(=NCc2cccs2)S/C1=C/c1ccc2ncccc2c1`, the Potency [1] was 1.84 µM (active).

For `CC(=O)OC1C(O)C(C)(O)C(/C=C/C(=O)O)C2(C)CCCC(C)(C)C12` (configuration not stated), the Potency [1] was “inactive”.

With `COc1ccccc1[C@@H]1C2=C(CC(C)(C)CC2=O)Nc2n[nH]c(C(F)(F)F)c21` the Potency [1] was 23.1 µM (active).

With `CC(C)(C)c1ccc(-c2nc3c(N4CCN(Cc5ccc6nccnc6c5)CC4)cccc3[nH]2)cc1` the Potency [1] was 8.2 µM (active).

With `COC1CC/C=C(\C)C(=O)Nc2cc(O)cc(c2)CC(C)CC(OC)C(O)C(C)/C=C(\C)C1OC(N)=O` (configuration not stated) the Potency [1] was 0.632 µM (active).

In the case of `CCC(=O)O[C@]1(C(=O)CCl)[C@@H](C)C[C@H]2[C@@H]3C[C@H](F)C4=CC(=O)C=C[C@]4(C)[C@@]3(F)[C@@H](O)C[C@@]21C`, the Potency [1] is reported as 18.4 µM (active).

With `CC1=CC2/C=C(\C)CCC3OC(C)(C)OC3CCC(=O)C23C(=O)NC(CC(C)C)C3C1C` (configuration not stated) the Potency [1] was 7.96 µM (active).

For `O=C(Nc1ccc(-n2nc(C(F)(F)F)cc2C(F)(F)F)cc1)c1ccncc1F`, the Potency [1] was 10.3 µM (active).

With `CCC(O)(C(=O)OCc1ccccc1NC(=O)CCC(=O)O)C(C)O` (configuration not stated) the Potency [1] was “inactive”.

With `N#Cc1ccc(O[C@@H]2c3ccccc3C[C@H]2N2CCC[C@@H](N)C2)c(Cl)c1` the Potency [1] was 16.4 µM (active).

For `CC1CCN(C(c2ccc(F)cc2)c2ccc(C(C)C(=O)O)cc2-c2ccc(C(F)(F)F)cc2)CC1` (configuration not stated), the Potency [1] was 6.51 µM (active).

In the case of `COC(=O)Nc1ccc(-c2nc(N3CCOCC3)c3cnn(C4CCN(Cc5cccnc5)CC4)c3n2)cc1`, the Potency [2] is reported as 12.6 µM (active).

With `CN(NC(=O)CC(=O)NN(C)C(=S)c1ccccc1)C(=S)c1ccccc1` the Potency [1] was 46.1 nM (active) and 4.2 nM (active), the Potency [3] was 0.066 µM (active) and the Potency [4] was 0.0588 µM (active). The Potency [5] was 0.066 µM (active), the Potency [6] was 0.0831 µM (active) and the Potency [7] was 0.0741 µM (active). The Potency [8] was 0.0741 µM (active), the Potency [9] was 0.0417 µM (active) and the Potency [10] was 0.0417 µM (active).

For `CN(C)CCN1C(=O)c2cccc3cc(N)cc(c23)C1=O`, the Potency [1] was 3.72 µM (active), the Potency [3] was 14.8 µM (active) and the Potency [4] was 18.7 µM (active). For the same compound, the Potency [5] was 14.8 µM (active), the Potency [6] was 18.7 µM (active) and the Potency [7] was 18.7 µM (active). The Potency [8] was 16.6 µM (active), the Potency [11] was 5.9 µM (active) and the Potency [9] was 5.26 µM (active). The Potency [10] was 9.35 µM (active), the Potency [2] was 22.4 µM (active) and the Potency [12] was 22.4 µM (active).

With `Cc1cc(NC(=O)Nc2ccc(N(C)C)cc2)c2cc(F)cc(F)c2n1` the Potency [1] was 10.2 µM (active), the Potency [3] was “inactive” and the Potency [4] was “inactive”. The Potency [5] was “inactive”, the Potency [6] was “inactive” and the Potency [7] was “inactive”. The Potency [8] was “inactive”, the Potency [11] was “inactive” and the Potency [9] was “inactive”. The activity (max response) [2] was -2.18% and the Potency [12] was “inactive”.

In the case of `Nc1ncnc2c1ncn2[C@@H]1O[C@H](CO)[C@@H](O)[C@@H]1O`, the Potency [1] is reported as “inactive”, the Potency [3] is reported as 9.35 µM (active) and the Potency [4] is reported as 8.33 µM (active). For the same compound, the Potency [5] was 5.9 µM (active), the Potency [6] was 7.43 µM (active) and the Potency [7] was 14.8 µM (active). The Potency [8] was 6.62 µM (active), the Potency [11] was “inactive” and the Potency [10] was “inactive”. It also gave an activity (max response) [2] of -11.9%.

With `Cc1cccc(-c2[nH]c(C(C)(C)C)nc2-c2ccc3c(c2)OCO3)n1` the Potency [1] was 1.46 µM (active) and 2.09 µM (active), the Potency [3] was 8.33 µM (active) and the Potency [4] was 9.35 µM (active). The Potency [5] was 10.5 µM (active), the Potency [6] was 9.35 µM (active) and the Potency [7] was 11.8 µM (active). For the same compound, the Potency [8] was 10.5 µM (active), the Potency [9] was 9.35 µM (active) and the Potency [10] was 9.35 µM (active). For the same compound, the Potency [2] was 7.94 µM (active) and the Potency [12] was 4.47 µM (active).

For `CN1C(=O)c2sccc2N(C)c2nc(Nc3ccc(S(N)(=O)=O)cc3)ncc21`, the Potency [1] was 0.468 µM (active), the Potency [3] was 10.5 µM (active) and the Potency [4] was 13.2 µM (active). For the same compound, the Potency [5] was 9.33 µM (active), the Potency [6] was 2.63 µM (active) and the Potency [7] was 2.34 µM (active). The Potency [8] was 2.63 µM (active), the Potency [11] was 2.63 µM (active) and the Potency [9] was 2.34 µM (active). The Potency [2] was 20 µM (active).

For `CC(C)(C)C(=O)Oc1ccc2c(c1)nc(NC(=O)c1cccc([N+](=O)[O-])c1)n2CCCO`, the Potency [1] was 9.34 µM (active), the Potency [3] was “inactive” and the Potency [4] was “inactive”. For the same compound, the Potency [5] was “inactive”, the Potency [6] was “inactive” and the Potency [7] was “inactive”. For the same compound, the Potency [8] was “inactive”, the Potency [11] was “inactive” and the Potency [9] was “inactive”. The Potency [10] was “inactive”, the activity (max response) [2] was -24.3% and the Potency [12] was “inactive”.
